Shown are actives, neighbours in structure and some others; about 2.3% of the full set was active somewhere.
CHRM1 antagonist = human CHRM1 antagonism; inhibition, % at 3 µM; CHO-K1 hM1, Fluo-8 calcium fluorescence, ACh EC80 antagonist; actives 1.3% (n = 360,000);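 active = percent inhibition above its own plate's cutoff, namely the mean of that plate's compound wells plus 3 SD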;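 also: peak over basal fluorescence ratio during 140 s after agonist addition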
Target sequence (P11229 whole entry, looked up): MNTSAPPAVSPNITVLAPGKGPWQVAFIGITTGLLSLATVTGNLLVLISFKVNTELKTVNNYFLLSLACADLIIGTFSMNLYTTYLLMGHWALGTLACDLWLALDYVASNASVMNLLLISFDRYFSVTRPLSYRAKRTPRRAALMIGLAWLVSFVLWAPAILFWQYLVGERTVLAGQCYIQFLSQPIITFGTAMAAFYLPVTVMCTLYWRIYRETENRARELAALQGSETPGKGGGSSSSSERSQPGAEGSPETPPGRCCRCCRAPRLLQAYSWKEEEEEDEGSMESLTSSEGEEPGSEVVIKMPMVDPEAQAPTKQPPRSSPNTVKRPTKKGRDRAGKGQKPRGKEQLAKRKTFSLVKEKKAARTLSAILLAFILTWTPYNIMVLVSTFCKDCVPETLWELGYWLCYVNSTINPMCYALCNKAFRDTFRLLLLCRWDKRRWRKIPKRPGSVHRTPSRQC
M1 PAM = positive allosteric modulators of human M1 muscarinic receptor | P11229 | CHO-K1 hM1, Fluo-8 calcium fluorescence, ACh EC20; 0% = ACh EC20, 100% = maximal ACh | activation, % at 3 µM | actives 0.088% (n = 360,000) | AID 588819; in the data active = activation above about 19%, passing the limit was not always enough
CHO-K1 Ca PAM = counter-screen for M1 PAMs: effect in parental CHO-K1 cells. ATP EC20, Fluo-8 calcium fluorescence; 0% at ATP EC20, 100% at ATP max. activation, % at 3 µM. actives 0.02% (n = 360,000);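 active = activation above the run cutoff, the mean activation of all test compounds plus 3 SD, cut at about 40% in these data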;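 also: peak over basal fluorescence ratio in a 140 s read after ATP addition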
M1 ag = agonists of human M1 muscarinic receptor; P11229; actives 0.33% (n = 360,000); CHO-K1 hM1, Fluo-8 calcium fluorescence, agonist mode; 0% DMSO, 100% acetylcholine EC100; activation, % at 3 µM;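 active = activation above the run's mean compound activation plus 3 SD, cut at about 16% in these data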;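 also: peak over basal fluorescence ratio within a 140 s kinetic read after compound addition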
CHO-K1 Ca antag = counter-screen for M1 antagonists: effect in parental CHO-K1 cells; ATP-induced calcium, Fluo-8 fluorescence; inhibition, % at 3 µM; actives 0.6% (n = 360,000);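 active = inhibition above a per-plate cutoff, the plate's mean sample inhibition plus 3 SD, cut at about 24% in these data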
CHO-K1 Ca ag = counter-screen for M1 agonists: effect in parental CHO-K1 cells | Fluo-8 calcium fluorescence; scaled to maximal ATP response, vehicle zero | activation, % at 3 µM | actives 0.48% (n = 360,000) | AID 602248; in the data active = activation above about 15%;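 also: untransfected CHO-K1 host cells lacking M1 receptor as counterscreen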
Numbers stand for hits; . = inactive; / = no result shown.

SMILES	CHRM1 antagonist	M1 PAM	CHO-K1 Ca PAM	M1 ag	CHO-K1 Ca antag	CHO-K1 Ca ag
COc1ccc(N2C(=O)CCC(C(=O)O)C2c2ccc(OC)c(OC)c2)cc1 (centres undefined)	.	.	.	.	.	.
CCOC(=O)COc1ccc2c(c1)C(=O)CC(C)(c1cccnc1)O2 (centres undefined)	.	.	.	.	.	15.2
O=C1c2ccccc2[C@@H]2C[C@H](NC34CC5CC(CC(C5)C3)C4)[C@@H](O)CCN12	.	.	.	.	.	.
COc1cc(C(=O)NNC(=S)NC(=O)/C=C/c2ccccc2)cc(OC)c1OC	.	.	.	23	.	.
OCCNc1nc2nonc2nc1NCCO	.	.	.	.	.	.
O=C(COc1ccc(Cl)cc1Br)NC(=O)NC1CCCC1	31	.	.	.	.	.
O=S(=O)(NNc1cccc(Cl)n1)c1ccc(Cl)cc1	.	.	.	.	.	.
CCOc1ccccc1NC(=O)CC1(CC(=O)N2CCOCC2)CCCC1	.	.	.	.	.	.
CC(=O)SCC[N+](C)(C)C	.	.	.	70	.	.
COC(=O)c1ccc(C2C(C(C)=O)=C(C)Nc3ncnn32)cc1 (centres undefined)	102	.	.	.	.	.
Nc1nc2ccccc2nc1N1CCCC1	.	.	.	.	.	.
O=C(c1ccccc1)N1N=C(c2ccc(F)cc2)CC1(O)C(F)(F)F (centres undefined)	.	.	.	.	.	.
CCOCCc1c(O)nc(SCC(=O)N2CCOCC2)[nH]c1=O	.	.	.	.	.	.
Cc1cc2nc(-c3nnnn3-c3c(C)cccc3C)c(=O)[nH]c2cc1C	/	/	.	/	24	.
COc1ccc(C2CCCN2C(=O)Nc2cccc(C(C)=O)c2)cc1OC (centres undefined)	.	.	.	.	26	.
Cn1cc(C(=O)c2ccc(Cl)cc2)cc1-c1nc2ccccc2n1C	24	.	.	.	.	.
O=C(Nc1cccc(C(=O)N2CCOCC2)c1)c1ccccc1Cl	.	.	.	.	.	.
Cc1ccc(S(=O)(=O)N2C(=O)CCC2C(N)=O)cc1 (centres undefined)	.	.	.	.	.	.
O=C(c1ccco1)N1N=C(c2ccc3nccnc3c2)CC1c1ccccc1 (centres undefined)	.	.	47	.	.	.
CCC(=O)Nc1nnc(S(=O)(=O)N(C)c2cc(C)cc(C)c2)s1	.	.	.	.	.	.
O=C(NC(NNc1ccc([N+](=O)[O-])cc1)(C(F)(F)F)C(F)(F)F)c1ccc(Cl)cc1	33.6	.	.	.	.	.
CC1C(=O)N2CCCc3cc(NC(=O)C(=O)NCCN4CCOCC4)cc1c32 (centres undefined)	36.6	.	.	.	.	.
Cc1ccc(Cl)cc1N1CCN(C(=O)CN2C(=O)c3cccc4cccc2c34)CC1	.	.	.	.	26	.
COc1cccc(NC(=O)CN(C)C(=O)CNC(=O)c2ccc3ccccc3c2)c1	.	.	.	.	.	.
COc1ccccc1C(=O)OCC(=O)NC1CCCC1	.	.	.	.	.	.
SMILES	CHRM1 antagonist	M1 PAM	CHO-K1 Ca PAM	M1 ag	CHO-K1 Ca antag	CHO-K1 Ca ag
O=C(Nc1ccc2nc(-c3cccs3)c(-c3cccs3)nc2c1)N1CCOCC1	78.4	.	.	.	.	.
CCOC(=O)c1sc(NC(=O)c2c(CC)noc2C)nc1C	.	.	.	.	.	.
CCOc1ccccc1N1CCN(C(=O)c2cc(-c3cc(OC)ccc3OC)nc3ccccc23)CC1	33	.	.	.	.	.
CCN(CC(=O)Nc1ccc(Cl)c(S(=O)(=O)N(C)C)c1)CC(=O)NC(C)C	.	.	.	.	.	.
Cc1cc2ncn(C3CC(=O)N(Cc4ccccc4)C3=O)c2cc1C (centres undefined)	.	.	.	.	.	16.7
COc1cccc(Nc2nc(C(N)Cc3ccc(F)cc3)cs2)n1 (centres undefined)	.	.	.	.	.	15
Cc1ccc(C(=O)NC(=S)Nc2ccc(CN3CCOCC3)cc2)cc1	.	.	.	.	.	.
O=C(Nc1ccc(-c2nc3cccnc3s2)cc1)c1cccnc1Cl	.	.	.	.	.	.
COC(=O)Cc1ccc(OC(=O)CCS(=O)(=O)c2ccc(C)cc2)cc1	.	.	.	.	.	.
O=C(Nc1ccc(S(=O)(=O)N2CCOCC2)cc1)c1cccc(Br)c1	.	.	.	.	.	.
O=C(Nc1nnc(SCc2ccccc2)s1)C1=COCCO1	.	.	.	.	.	.
O=C(Cc1ccc([N+](=O)[O-])cc1)Nc1cc(C(F)(F)F)cc(C(F)(F)F)c1	.	.	.	.	29.2	.
CCOc1ccccc1N1CCN(C(=S)NCc2ccc(Cl)cc2)CC1	.	.	.	.	.	17.6
N/C(Cc1ccccc1Sc1ccccc1)=N\O	.	.	.	.	.	.
COc1ccc(OCC(=O)Nc2ccccc2C(=O)N2CCOCC2)cc1	.	.	.	.	.	17
N#CCCN(C(=O)COC(=O)C1=NNC(=O)CC1)c1ccccc1	.	.	.	.	.	.
COc1ccc(OC)c(C(=O)c2coc3ccc(O)c(CN(C)C)c23)c1	.	.	.	.	.	.
O=C1NC[C@@H](CCCCN2C[C@H](Cc3ccccc3)N(CC3CCCCC3)C(=O)C2=O)N(Cc2ccccc2)C1=O	/	/	.	/	.	16.6
CC(=O)Nc1ccc(S(=O)(=O)N2CCc3cc4c(cc3C2C)OCCCO4)cc1 (centres undefined)	.	.	.	.	.	.
Cn1nc(C(C)(C)C)cc1C(=O)NCc1cc(F)cc2c1OCOC2	41	.	.	.	31	15
CC(C)(C)OC(=O)N1CCC(NC(=O)c2nc[nH]c2C(=O)NCc2ccccc2)CC1	.	.	.	.	.	.
COc1ccccc1NC(=O)c1ccc(-n2ccnc2)c([N+](=O)[O-])c1	.	.	.	.	.	.
CCCc1nc2oc3c(Cl)ncnc3c2c2c1CCCC2	52	.	.	.	.	.
Cc1ccccc1Oc1ccc2c(c1)[C@@H]1C[C@H](N(C)C(=O)NC3CCCCC3)[C@H]([C@H](C)O)C(=O)N1CC2	.	.	.	.	.	.
CC(=O)Nc1ccc(C(=O)N2CCc3cc4c(cc3C2C)OCCCO4)cc1 (centres undefined)	57	.	.	.	.	.
O=C1N/C(=N\S(=O)(=O)c2ccccc2)S/C1=C\c1cc([N+](=O)[O-])ccc1O	.	.	.	32	.	19
COc1ccc([C@@H]2C[C@H]3[C@@H](CN2S(=O)(=O)c2ccccc2)C(=O)C[C@@H](c2ccc(OC)cc2)N3S(=O)(=O)c2ccccc2)cc1	.	.	.	.	28	.
Cc1cc(C(=O)NN=C2CCCCCCC2)c2ccccc2n1	.	.	.	.	41.9	.
COc1ccc(NC(=O)c2cccc(N3C(=O)NC4CC3(C)Oc3ccccc34)c2)cc1 (centres undefined)	.	.	.	.	.	.
